PubChem BioAssay (NCI)
Compounds without any hit were thinned out: in the full panel of roughly 83,000, 20% have a hit.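 The test compound was applied at a single concentration to cells in 96-well plates for 48 hours, and percent growth was recorded.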 Activity calls are given as the source filed them. The calls were made as follows: active = growth percent below 10; inactive = the rest.

Tests used:
Assay in all cases: NCI-60 one-dose screen, 48 h (100 = growth as untreated, 0 = no growth, -100 = all killed)
Conditions in all cases: 10 µM unless noted
HCT-15 colon = test system: HCT-15 colon
HT29 colon = test system: HT29 colon
SNB-75 CNS = test system: SNB-75 CNS
SNB-19 CNS = test system: SNB-19 CNS
U251 CNS = test system: U251 CNS
PC-3 prostate = test system: PC-3 prostate
SK-MEL-5 melanoma = test system: SK-MEL-5 melanoma
UACC-62 melanoma = test system: UACC-62 melanoma
LOX IMVI melanoma = test system: LOX IMVI melanoma
SK-MEL-28 melanoma = test system: SK-MEL-28 melanoma

Measured: growth

COc1ccc(N2C(=O)/C(=C/C(Cl)=C/c3ccc([N+](=O)[O-])cc3)SC2=S)cc1
inactive: SK-MEL-5 melanoma 29.3% | SK-MEL-28 melanoma 13.7%
active: HCT-15 colon -24.1% | HT29 colon -20.9% | SNB-75 CNS -33.8% | SNB-19 CNS 2.68% | U251 CNS -83.1% | PC-3 prostate 2.17% | UACC-62 melanoma -25.2% | LOX IMVI melanoma -86.2%

Nc1nc(N)c2c(n1)NC(c1cccc(Nc3ccnc4cc(C(F)(F)F)ccc34)c1)CC(c1ccc(Cl)cc1)=N2 (stereo not given)
inactive: HCT-15 colon 20.3% | HT29 colon 10.6% | SNB-75 CNS 47.9% | SNB-19 CNS 62.8% | U251 CNS 36.7% | PC-3 prostate 32.4% | SK-MEL-5 melanoma 47.2% | UACC-62 melanoma 76.3% | LOX IMVI melanoma 37.5% | SK-MEL-28 melanoma 80.7%

CCN1CCN(c2nc(NNC(=O)c3ccc(OC)cc3)nc(N3CCN(C(c4ccccc4)c4ccccc4)CC3)n2)CC1
inactive: HCT-15 colon 22.2% | HT29 colon 15.6% | SNB-75 CNS 45.9% | SNB-19 CNS 78.3% | U251 CNS 39.5% | PC-3 prostate 30.2% | UACC-62 melanoma 68.3% | SK-MEL-28 melanoma 64.1%
active: SK-MEL-5 melanoma -74.4% | LOX IMVI melanoma 1.43%

CCCCCCC/C=N/NC(=O)c1ccc(-n2cc(-c3ccccc3)nn2)cc1
inactive: HCT-15 colon 73.6% | HT29 colon 101% | SNB-75 CNS 86.3% | SNB-19 CNS 100% | U251 CNS 98.3% | PC-3 prostate 74.8% | SK-MEL-5 melanoma 94.9% | UACC-62 melanoma 61.9% | LOX IMVI melanoma 59.5% | SK-MEL-28 melanoma 98.3%

CN1CCN(Cc2ccc(NC(=O)c3cncc(C#Cc4c(N)ncc5cc(F)ccc45)c3)cc2C(F)(F)F)CC1
active: HCT-15 colon -91.7% | HT29 colon -74.8% | SNB-19 CNS -94.9% | U251 CNS -97.5% | SK-MEL-5 melanoma -52.7% | LOX IMVI melanoma -81.4% | SK-MEL-28 melanoma -41.9%
inactive: SNB-75 CNS 45.1% | PC-3 prostate 37.9% | UACC-62 melanoma 29.4%

COc1ccc(C2=NN(C=O)C(c3ccc(Oc4nc5c(c(=O)n(C)c(=O)n5C)n4C)c(OC)c3)C2)cc1 (stereo not given)
inactive: HCT-15 colon 88.9% | HT29 colon 71.8% | SNB-75 CNS 94.1% | SNB-19 CNS 69.1% | U251 CNS 90.1% | PC-3 prostate 78.4% | SK-MEL-5 melanoma 59.8% | UACC-62 melanoma 88.5% | LOX IMVI melanoma 68.2% | SK-MEL-28 melanoma 97.8%

O=c1oc2ccccc2cc1-c1nn(-c2ccccc2)cc1/C=N/Nc1nc(-c2ccccc2)c(N=Nc2ccccc2)s1
inactive: HCT-15 colon 41.9% | HT29 colon 31.5% | SNB-75 CNS 26.6% | SNB-19 CNS 85.1% | U251 CNS 47.6% | PC-3 prostate 82.1% | SK-MEL-5 melanoma 79.7% | UACC-62 melanoma 59.8% | LOX IMVI melanoma 70% | SK-MEL-28 melanoma 89%

CC/C(=C(/c1ccc(Cl)cc1)c1ccc(OCCN2CCCCCC2)cc1)c1ccccc1
inactive: HCT-15 colon 35.3% | HT29 colon 17% | SNB-75 CNS 107% | SNB-19 CNS 83% | U251 CNS 62.4% | PC-3 prostate 63.3% | SK-MEL-5 melanoma 79.6% | UACC-62 melanoma 87% | LOX IMVI melanoma 68.5% | SK-MEL-28 melanoma 95.7%

Cc1c(-c2cnc3ccc(Cl)cc3c2C(=O)O)nnn1-c1ccc(Cl)cc1
inactive: HCT-15 colon 104% | HT29 colon 101% | SNB-75 CNS 95.3% | SNB-19 CNS 93.1% | U251 CNS 97.3% | PC-3 prostate 98.5% | SK-MEL-5 melanoma 106% | UACC-62 melanoma 82.5% | LOX IMVI melanoma 98.8% | SK-MEL-28 melanoma 105%

CC(C)(C)CC(C)(C)Nc1c(-c2c(O)c3ccccc3oc2=O)nc2sccn12
inactive: HCT-15 colon 100% | HT29 colon 97% | SNB-75 CNS 108% | SNB-19 CNS 97% | U251 CNS 97.7% | PC-3 prostate 92.6% | SK-MEL-5 melanoma 96.9% | UACC-62 melanoma 90.7% | LOX IMVI melanoma 99.7% | SK-MEL-28 melanoma 102%

COc1cc2cc(Oc3ccc(NC(=O)Nc4ccc(F)c(C(F)(F)F)c4)cc3)c(C)nc2cc1OCCN1CCCCC1
active: HCT-15 colon -71.5% | HT29 colon -74% | U251 CNS -85.3% | PC-3 prostate -76% | SK-MEL-5 melanoma -89.3% | LOX IMVI melanoma -70.4% | SK-MEL-28 melanoma -62.5%
inactive: SNB-75 CNS 92.7% | SNB-19 CNS 62.9% | UACC-62 melanoma 50.6%

O=C1CC2C=CCN2C=C1NC(=O)c1ccccc1 (stereo not given)
inactive: HCT-15 colon 100% | HT29 colon 97.9% | SNB-75 CNS 96.8% | SNB-19 CNS 108% | U251 CNS 97.2% | PC-3 prostate 99.7% | SK-MEL-5 melanoma 100% | UACC-62 melanoma 109% | LOX IMVI melanoma 99.3% | SK-MEL-28 melanoma 103%

O=c1ccc2nc(-c3ccccc3)nn(-c3ccccn3)c-2c1
inactive: HCT-15 colon 33.9% | SNB-75 CNS 106% | SNB-19 CNS 102% | U251 CNS 94.4% | PC-3 prostate 83.5% | SK-MEL-5 melanoma 76.6% | UACC-62 melanoma 93.4% | LOX IMVI melanoma 49.6% | SK-MEL-28 melanoma 87.2%
active: HT29 colon -46.5%

COc1ccc(NC(=O)c2ccc(Cl)cc2Cl)cc1
inactive: HCT-15 colon 94% | HT29 colon 100% | SNB-75 CNS 89.9% | SNB-19 CNS 104% | U251 CNS 92.2% | PC-3 prostate 98.8% | SK-MEL-5 melanoma 92.3% | UACC-62 melanoma 96.3% | LOX IMVI melanoma 98.2% | SK-MEL-28 melanoma 105%

C=C(C[n+]1ccccc1)[C@@H]1CC[C@]2(C(=O)OC)CC[C@]3(C)[C@H](CC[C@@H]4[C@@]5(C)CCC(=O)C(C)(C)[C@@H]5CC[C@]43C)[C@@H]12
inactive: HCT-15 colon 104% | HT29 colon 78% | SNB-75 CNS 83.9% | SNB-19 CNS 73.8% | U251 CNS 82.8% | PC-3 prostate 68% | SK-MEL-5 melanoma 80.2% | UACC-62 melanoma 51.8% | LOX IMVI melanoma 93.7% | SK-MEL-28 melanoma 69%

Cc1ccc(C(=O)Nc2ccc(CN3CCN(C)CC3)c(C(F)(F)F)c2)cc1C#Cc1cnc(N)c2ccccc12
active: HCT-15 colon -69.2% | HT29 colon -12.8% | SNB-75 CNS -70.4% | SNB-19 CNS -66.1% | U251 CNS -70.5% | PC-3 prostate 3.18% | SK-MEL-5 melanoma -85.4% | UACC-62 melanoma 4.11% | LOX IMVI melanoma -94.5% | SK-MEL-28 melanoma -86%
